Experimental data from PubChem BioAssay AID1159580 (chemical genetic matrix, 2015).
Several values for one entry are separate records, joined by “and”; a condition that tells them apart may be missing. Equal entries are not always repeated. The campaign covered roughly 5,500 compounds. About 2,000 (36%) were called active. Inconclusive results (about 18%) are left out. Rule as the data show it: active = normalized growth mostly below about 0.91 (no sharp cut-off); inconclusive = no clear call, values can overlap the other calls; inactive = mostly above about 0.92. The list shows a part of the results.

Assay: chemical genetic growth profiling, strain panel (AID 1159580);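 also: tested at 20 µM; growth read once vehicle control cultures reached saturation at 30 °C; 1 = growth at the plate median or of vehicle wells; lower values mean less growth of the strain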
Conditions: S. cerevisiae deletion strains, growth OD

Measured: normalized growth

COc1ccc2c(C)cc(=O)oc2c1
inactive: locus YAL013W, strain DEP1, active compounds read low 1.02 | locus YAL021C, strain ccr4, active compounds read low 0.979 | locus YAL026C, strain drs2, active compounds read low 0.989 | locus YAL030W, strain snc1, active compounds read low 1.02 | locus YBL061C, strain skt5, active compounds read low 0.993 | locus YBR009C, strain hhf1, active compounds read low 1.01 | locus YBR021W, strain FUR4, active compounds read low 0.976 | locus YBR023C, strain chs3, active compounds read low 0.989 | locus YBR171W, strain sec66, active compounds read low 0.985 | locus YBR229C, strain ROT2, active compounds read low 1.01 | locus YBR231C, strain swc5, active compounds read low 0.987 | locus YBR279W, strain paf1, active compounds read low 0.995 | locus YCL011C, strain gbp2, active compounds read low 0.999 | locus YCL016C, strain dcc1, active compounds read low 0.997 | locus YCL029C, strain bik1, active compounds read low 1.03 | locus YCL061C, strain MRC1, active compounds read low 0.995 | locus YCL069W, strain vba3, active compounds read low 0.964 | locus YCR088W, strain abp1, active compounds read low 0.979 | locus YDL005C, strain med2, active compounds read low 0.974 | locus YDL035C, strain GPR1, active compounds read low 1.02 | locus YDL040C, strain nat1, active compounds read low 0.99 | locus YDL074C, strain BRE1, active compounds read low 0.995 | locus YDL101C, strain DUN1, active compounds read low 1.02 | locus YDL134C, strain PPH21, active compounds read low 0.992 | locus YDL185W, strain tfp1, active compounds read low 1.04 | locus YDL192W, strain arf1, active compounds read low 1.02 | locus YDR001C, strain nth1, active compounds read low 0.981 | locus YDR069C, strain doa4, active compounds read low 1 | locus YDR101C, strain arx1, active compounds read low 1.01 | locus YDR137W, strain rgp1, active compounds read low 0.979 | locus YDR159W, strain sac3, active compounds read low 0.995 | locus YDR162C, strain NBP2, active compounds read low 1.03 | locus YDR195W, strain ref2 1.04 | locus YDR297W, strain sur2, active compounds read low 1.01 | locus YDR318W, strain mcm21, active compounds read low 1.02 | locus YDR334W, strain swr1, active compounds read low 0.956 | locus YDR335W, strain msn5, active compounds read low 0.981 | locus YDR388W, active compounds read low 1.01 | locus YDR392W, strain spt3, active compounds read low 0.978 | locus YDR502C, strain sam2, active compounds read low 1.03 | locus YEL003W, strain gim4, active compounds read low 0.982 | locus YEL037C, strain rad23, active compounds read low 0.973 | locus YEL061C, strain CIN8 (second series), active compounds read low 0.975 | locus YER015W, strain faa2, active compounds read low 1 | locus YER016W, strain bim1, active compounds read low 0.998 | locus YER110C, active compounds read low 1.02 | locus YER111C, strain swi4, active compounds read low 0.992 | locus YER155C, strain BEM2 (second series), active compounds read low 0.976 | locus YER155C, strain BEM2, active compounds read low 1.01 | locus YER167W, strain BCK2, active compounds read low 1 | locus YFR010W, strain ubp6, active compounds read low 0.966 | locus YGL078C, strain dbp3, active compounds read low 1.03 | locus YGL086W, strain mad1, active compounds read low 1 | locus YGL167C, strain pmr1, active compounds read low 0.983 | locus YGL173C, strain kem1, active compounds read low 0.983 | locus YGL227W, strain vid30, active compounds read low 0.993 | locus YGL240W, strain doc1, active compounds read low 0.99 | locus YGL248W, strain PDE1, active compounds read low 1.02 | locus YGL253W, strain hxk2, active compounds read low 0.994 | locus YGR078C, strain PAC10, active compounds read low 1.01 | locus YGR135W, strain pre9, active compounds read low 1.01 | locus YGR252W, strain gcn5, active compounds read low 0.981 | locus YHR013C, strain ard1, active compounds read low 0.956 | locus YHR027C, strain rpn1, active compounds read low 1 | locus YHR030C, strain SLT2, active compounds read low 1 and 0.963 | locus YHR079C, strain IRE1 (second series), active compounds read low 1.02 | locus YHR079C, strain IRE1, active compounds read low 0.98 | locus YHR094C, strain hxt1, active compounds read low 1.03 | locus YHR129C, strain ARP1, active compounds read low 1.01 | locus YHR142W, strain chs7, active compounds read low 0.97 | locus YHR200W, strain rpn10, active compounds read low 1.01 | locus YIL066C, strain RNR3, active compounds read low 1.01 | locus YIL073C, strain SPO22, active compounds read low 1.06 | locus YIL125W, strain kgd1, active compounds read low 1.04 | locus YIR030C, strain dcg1, active compounds read low 1.03 | locus YJL092W, strain hpr5, active compounds read low 0.999 | locus YJL095W, strain BCK1 (second series), active compounds read low 0.99 | locus YJL095W, strain BCK1, active compounds read low 1.02 and 0.987 | locus YJL115W, strain asf1, active compounds read low 0.976 | locus YJL129C, strain trk1, active compounds read low 1.01 | locus YJL134W, strain LCB3, active compounds read low 1 | locus YJL154C, strain vps35, active compounds read low 0.97 | locus YJL164C, strain tpk1, active compounds read low 0.983 | locus YJL166W, strain qcr8, active compounds read low 0.968 | locus YJL168C, strain set2, active compounds read low 1.03
